14 compounds from PubChem BioAssay (EPA / NIEHS) can be followed below.

Results filed as inconclusive are left out. Activity calls are given as the source filed them. The calls were made as follows: active = hit-call score of the fitted dose curve at least 0.9, where 1 is the maximum; inconclusive = response in the unintended direction; inactive = score below 0.9.

The assay is described as follows: IUF_NPC1_cytotoxicity_72hr: Cytotoxicity Assessment at 72 hours in the Leibniz Research Institute for Environmental Medicine (IUF) Neural Progenitor Cell Proliferation Assay (NPC1) (AID 2284332).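 Also: rising LDH signal means more cytotoxicity.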 As to the method:
IUF_NPC1 is a cell-based, multiplexed assay that uses hNPC, a human primary neural progenitor cells, with measurements taken at 72 hours after chemical dosing in a 96-well plate. Human neural progenitor cells (hNPC) are generated from human fetal brain cortex at gestational week (GW) 16-19. Grown in suspension culture and under proliferative conditions (proliferation media and growth factors), these cells represent neural progenitor cell proliferation. In the NPC1 assay, hNPC's are exposed to the test compound for 72h. Cell proliferation is assessed as an increase in sphere area using automated phase contrast imaging and as incorporation of Bromodeoxyuridine (BrdU) during DNA synthesis using a luminescence-based cell proliferation ELISA. In parallel, the cell viability is assessed using an alamar blue viability assay and the cytotoxicity using a lactate dehydrogenase dependent membrane integrity assay.IUF_NPC1_cytotoxicity_72hr is one of 4 assay components measured from the IUF_NPC1 assay. It is designed to measure cytotoxicity at 72 hrs due to loss of membrane integrity. LDH measurements are performed from medium supernatants of each well and are based on the reduction of resazurin to resorufin measured as fluorescence signal (relative fluorescence unit) in a multiplate reader. Data from the IUF_NPC1_cytotoxicity_72hr component was analyzed at the endpoint IUF_NPC1_cytotoxicity_72hr in the positive analysis fitting direction relative to the dynamic range and baseline of activity. Using a type of viability reporter, gain-of-signal activity can be used to understand cytotoxicity effects.
After the cell expansion period, the cells are cultured for up to four weeks in which they are passaged every week. Between one to three days after passaging, depending on the size chosen for passaging, spheres at a size of 0.3 mm are used in the assay. For the assessment of neural progenitor cell proliferation, the spheres are plated in poly-Hema coated 96-well U-bottom plates filled with proliferation medium containing growth factors (EGF and FGF). One 0.25 - 0.35 mm big sphere is plated in the middle of each well. Within 3 days NPCs proliferate and grow in size. Cultivation during the test method is performed at 37C and 5% CO2 at a pH of 7.2-7.6. As a positive control, spheres are cultivated in the absence of growth factors (EGF and FGF), which dramatically reduces proliferation. Exposure starts on the plating day (day 0) and is continued over three days, without chemical renewal, until the experiment is terminated. The assay is terminated by the assessment of cell viability, cytotoxicity, and proliferation by BrdU. All endpoints are generated from the same experimental run and from each well/sphere in the 96-well plate.
With `CC1(C)C(C=C(Cl)Cl)C1C(=O)OC(C#N)c1cccc(Oc2ccccc2)c1` (centres undefined), the compound was classed as inactive.

With `CNC(=O)Oc1cccc2ccccc12`, the compound was called inactive.

For `CCNC(=O)NC(=O)C(C#N)=NOC`, the outcome was inactive.

Regarding `O=C(Nc1ccccc1-c1ccc(Cl)cc1)c1cccnc1Cl`, the compound was called inactive.

In the case of `CN/C(=N\[N+](=O)[O-])NCc1cnc(Cl)s1`, the call was inactive.

As for `CS(=O)(=O)c1cc(C(F)(F)F)ccc1C(=O)c1cnoc1C1CC1`, the outcome was inactive.

Regarding `N#CN=C1SCCN1Cc1ccc(Cl)nc1`, the result was inactive.

As to `CCOP(=O)(OCC)Oc1nc(Cl)c(Cl)cc1Cl`, the compound was classed as inactive.

`CCSC(=O)N1CCCCCC1`: the call was inactive.

Take `Cc1c(COC(=O)[C@@H]2[C@H](/C=C(\Cl)C(F)(F)F)C2(C)C)cccc1-c1ccccc1`: the call was inactive.

Turning to `COP(=S)(OC)SCn1nnc2ccccc2c1=O`, the result was inactive.

Take `CC(C)(C)C(=O)C(Oc1ccc(Cl)cc1)n1cncn1` (centres undefined): the result was inactive.

Regarding `C=C(C)CN(CC)c1c([N+](=O)[O-])cc(C(F)(F)F)cc1[N+](=O)[O-]`, the call was inactive.

As for `COC(=O)N(C(=O)N1CO[C@@]2(C(=O)OC)Cc3cc(Cl)ccc3C2=N1)c1ccc(OC(F)(F)F)cc1`, the compound was classed as inactive.
